According to ChEMBL document CHEMBL1201862, “PubChem BioAssay data set” (2004):
Among all 51,000 sequences or so, about 3,800 (7.5%) were called active. The sample holds actives, similar sequences and a random draw of the others, so the mix is not that of the screen. Rule as the data show it: active = GI50 up to about 1.1 µM and inactive = higher. Results with a measured potency or affinity are listed apart.

tested on: A498

Substance | GI50 [µM]
[Bis(aminomethyl)pentamethylenesilane]tetrachloropaltinum(IV), CHEMBL2146204 | 0.132
[Bis(aminomethyl)tetramethylenesilane]dichloropaltinum(II), CHEMBL2146205 | 32.8
[Bis(aminomethyl)dimethylsilane]tetrachloroplatinum(IV), CHEMBL2146190 | 15.5
[Bis(aminomethyl)pentamethylenesilane]dichloropaltinum(II), CHEMBL2146202 | 0.279
mu-(1,7-nanodiamine-N,N')bis-(cis-aminedichloroplatimum (II)), CHEMBL2146215 | 66.5
[Bis(aminomethyl)tetramethylenesilane]tetrachloropaltinum(IV), CHEMBL2146189 | 1.64
CISPLATIN, CHEMBL11359 | 8.24
